± gives the standard deviation.

What all share (settings): modulator concentration 10 µM
For assay [1], the system named is RAW-Dual (murine macrophage reporter line). The assay is described as follows: NF-kB reporter (SEAP) activity fold change vs agonist alone; higher = enhanced NF-kB activity. The gist of the method:
(§1)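 RAW-Dual murine macrophage reporter cells were plated at 50 000 per well in 384-well plates, pin-transferred compound to 10 μM final, and pre-incubated for 1 hour at 37 °C before a PRR agonist was added and the cells incubated overnight. NF-κB activity was read from supernatant SEAP with QUANTI-Blue at 620 nm absorbance, and IRF activity from Lucia luciferase with QUANTI-Luc by luminescence. Each signal was expressed as fold change by dividing by the mean agonist-only control on the same plate. Two replicate plates were averaged, with errors obtained by propagation.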

For assay [2] the test system is unchanged. As to the kind of experiment: IRF reporter (Lucia luciferase) activity fold change vs agonist alone; higher = enhanced IRF activity. The gist of the method: as §1
For assay [3] the test system is unchanged. The assay is described as follows: viability score (confluency relative to resting cells, overnight) (fraction); higher = more viable, active = viable (0.7 or more). The gist of the method:
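A compound met the cutoff when both of two confluency masks exceeded 70% of resting cells. Those masks were made with IncuCyte software from IncuCyte images of RAW-Dual macrophages treated overnight at 10 μM final. This is the basis of the viability score, which is confluency relative to resting cells.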

The mark [4] stands for this setting: agonist: CpG ODN 1826 0.5 ug/mL.

With `COc1ccc(C(=O)C=Cc2cc(OC)c(OC)cc2OC)c(OC)c1`, the NF-kB reporter was found to be 0.958 ± 0.24 in assay [1] (setting [4]), 0.902 ± 0.13 in assay [1] (agonist: LPS 0.1 ug/mL) and 0.839 ± 0.067 in assay [1] (agonist: MPLA […]). Besides, the IRF reporter in assay [2] (agonist: 3'3'-cGAMP 10 ug/mL) was 0.506 ± 0.013; in assay [2] (agonist: LPS 0.1 ug/mL) it was 1.15 ± 0.16; in assay [2] (agonist: MPLA […]), 1.06 ± 0.17. Moreover, the viability score in assay [3] was 1 (active).

On to `CC1=CCCC(=O)C2CC(C)(C)C2CC1` (centres undefined), for which the NF-kB reporter in assay [1] (setting [4]) came out at 0.95 ± 0.13; in assay [1] (agonist: LPS 0.1 ug/mL), 0.857 ± 0.11; in assay [1] (agonist: MPLA […]) it was 0.89 ± 0.083. Moreover, the IRF reporter came out at 0.876 ± 0.031 in assay [2] (agonist: 3'3'-cGAMP 10 ug/mL), 1.05 ± 0.15 in assay [2] (agonist: LPS 0.1 ug/mL) and 1.05 ± 0.3 in assay [2] (agonist: MPLA […]). Further, the viability score in assay [3] was 1.05 (active).

`NC(=O)c1ncn([C@@H]2O[C@H](CO)[C@@H](O)[C@H]2O)c1N`: the NF-kB reporter in assay [1] (setting [4]) worked out at 1.11 ± 0.086; in assay [1] (agonist: LPS 0.1 ug/mL) it was 1.03 ± 0.051; in assay [1] (agonist: MPLA […]) it was 1.04 ± 0.041. Besides, the IRF reporter stood at 0.94 ± 0.052 in assay [2] (agonist: 3'3'-cGAMP 10 ug/mL), 0.977 ± 0.089 in assay [2] (agonist: LPS 0.1 ug/mL) and 0.949 ± 0.12 in assay [2] (agonist: MPLA […]). Moreover, the viability score in assay [3] was 0.994 (active).

For the compound `O=S(=O)(C=Cc1ccccc1)NCc1ccccc1`, the NF-kB reporter in assay [1] (setting [4]) is 0.933 ± 0.15; in assay [1] (agonist: LPS 0.1 ug/mL), 1.03 ± 0.083; in assay [1] (agonist: MPLA […]) it was 0.953 ± 0.085. Moreover, the IRF reporter in assay [2] (agonist: 3'3'-cGAMP 10 ug/mL) was found to be 1.03 ± 0.028; in assay [2] (agonist: LPS 0.1 ug/mL), 1.28 ± 0.13; in assay [2] (agonist: MPLA […]), 1.61 ± 0.37. Moreover, the viability score in assay [3] is 0.97 (active).

As for `COc1ccc(S(=O)(=O)NC(C)C)c2ccccc12`, the NF-kB reporter in assay [1] (setting [4]) is 0.904 ± 0.09; in assay [1] (agonist: LPS 0.1 ug/mL), 0.942 ± 0.084; in assay [1] (agonist: MPLA […]), 1.06 ± 0.06. Moreover, the IRF reporter in assay [2] (agonist: 3'3'-cGAMP 10 ug/mL) was 0.999 ± 0.074; in assay [2] (agonist: LPS 0.1 ug/mL), 1.01 ± 0.13; in assay [2] (agonist: MPLA […]) it was 1.08 ± 0.39. In addition, the viability score in assay [3] is 0.951 (active).

Take `O=C(C=Cc1ccccc1)c1ccc(OC2OC(CO)C(O)C(O)C2O)cc1O` (centres undefined): the figures for the NF-kB reporter in assay [1] (setting [4]), in assay [1] (agonist: LPS 0.1 ug/mL) and in assay [1] (agonist: MPLA […]) were 1.18 ± 0.068, 1.03 ± 0.082 and 0.94 ± 0.07, respectively. Besides, the IRF reporter was found to be 1.02 ± 0.039 in assay [2] (agonist: 3'3'-cGAMP 10 ug/mL), 1.32 ± 0.087 in assay [2] (agonist: LPS 0.1 ug/mL) and 1.2 ± 0.17 in assay [2] (agonist: MPLA […]). Besides, the viability score in assay [3] is 0.986 (active).

With `Cc1ccc(OCCCOc2cccc3cccnc23)c(Cl)c1`, the NF-kB reporter in assay [1] (setting [4]) is 0.808 ± 0.076; in assay [1] (agonist: LPS 0.1 ug/mL), 1.02 ± 0.056; in assay [1] (agonist: MPLA […]), 0.877 ± 0.057. Also, the IRF reporter in assay [2] (agonist: 3'3'-cGAMP 10 ug/mL) stood at 0.947 ± 0.077; in assay [2] (agonist: LPS 0.1 ug/mL), 1.32 ± 0.14; in assay [2] (agonist: MPLA […]) it was 1.05 ± 0.076. The viability score in assay [3] is 1.01 (active).

For the compound `Oc1ccc(O)cc1`, the NF-kB reporter worked out at 1.33 ± 0.2 in assay [1] (setting [4]), 0.586 ± 0.41 in assay [1] (agonist: LPS 0.1 ug/mL) and 0.377 ± 0.093 in assay [1] (agonist: MPLA […]). The IRF reporter in assay [2] (agonist: 3'3'-cGAMP 10 ug/mL) was found to be 0.459 ± 0.018; in assay [2] (agonist: LPS 0.1 ug/mL) it was 0.58 ± 0.41; in assay [2] (agonist: MPLA […]), 0.211 ± 0.13. Moreover, in assay [3], the viability score was 0.909 (active).

In the case of `CC1=C(C(=O)OCC(F)(F)C(F)(F)F)C(c2ccccc2)NC(=O)N1` (centres undefined), the NF-kB reporter in assay [1] (setting [4]) came out at 0.847 ± 0.052; in assay [1] (agonist: LPS 0.1 ug/mL) it was 0.975 ± 0.077; in assay [1] (agonist: MPLA […]), 0.863 ± 0.053. The results for the IRF reporter in assay [2] (agonist: 3'3'-cGAMP 10 ug/mL), in assay [2] (agonist: LPS 0.1 ug/mL) and in assay [2] (agonist: MPLA […]) were 1.31 ± 0.05, 1.34 ± 0.089 and 1.23 ± 0.23, respectively. In assay [3], the viability score was 0.934 (active).

Regarding `CC1(C)Cc2ccccc2C(C[N+](=O)[O-])=N1`, the NF-kB reporter came out at 0.899 ± 0.07 in assay [1] (setting [4]), 0.901 ± 0.1 in assay [1] (agonist: LPS 0.1 ug/mL) and 1.65 ± 0.61 in assay [1] (agonist: MPLA […]). Moreover, the results for the IRF reporter in assay [2] (agonist: 3'3'-cGAMP 10 ug/mL), in assay [2] (agonist: LPS 0.1 ug/mL) and in assay [2] (agonist: MPLA […]) were 0.963 ± 0.056, 1.26 ± 0.08 and 1.38 ± 0.13, respectively. The viability score in assay [3] is 0.997 (active).

Regarding `Cc1ccc(C2(c3ccc(C)cc3)CC2C(=O)Nc2cccnc2)cc1` (centres undefined), the NF-kB reporter in assay [1] (setting [4]) is 0.883 ± 0.061; in assay [1] (agonist: LPS 0.1 ug/mL), 0.985 ± 0.076; in assay [1] (agonist: MPLA […]), 0.82 ± 0.023. Besides, the results for the IRF reporter in assay [2] (agonist: 3'3'-cGAMP 10 ug/mL), in assay [2] (agonist: LPS 0.1 ug/mL) and in assay [2] (agonist: MPLA […]) were 1.02 ± 0.036, 1.01 ± 0.062 and 0.91 ± 0.14, respectively. Further, in assay [3], the viability score is 0.998 (active).

Take `CCC1SC(=NN=Cc2cccc3ccccc23)NC1=O` (centres undefined): the NF-kB reporter in assay [1] (setting [4]) came to 1.08 ± 0.14; in assay [1] (agonist: LPS 0.1 ug/mL), 0.974 ± 0.087; in assay [1] (agonist: MPLA […]), 0.972 ± 0.044. Besides, the IRF reporter in assay [2] (agonist: 3'3'-cGAMP 10 ug/mL) was 0.92 ± 0.034; in assay [2] (agonist: LPS 0.1 ug/mL), 1.01 ± 0.085; in assay [2] (agonist: MPLA […]) it was 0.974 ± 0.2. The viability score in assay [3] is 1 (active).

(Values after the supplement of paper PMC10646978.)
